# Experimental data taken from PubChem BioAssay.
# The source made the active and inactive calls. Unless noted, how the calls were made is not given here.
# Assays:
# [1] = anti-His antibody binders, primary screen, artefact control for SMM control protein annotation, biochemical, small-molecule microarray, 635 nm fluorescence (AID 1128); conditions: anti-His Alexa647 antibody binding, higher = more signal;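 further: score merges feature fluorescence with signal-to-noise for each printed compound spot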
# [2] = tested on: Human papillomavirus type 1a E7 protein (residues 1-88); experiment: HPV1a E7 small-molecule binders, primary screen, biochemical, small-molecule microarray, residues 1-88, 635 nm (AID 1129); conditions: small-molecule microarray binding, fluorescence 635 nm; higher = more signal
# [3] = molecular target: Focal adhesion kinase 1 (Homo sapiens) (UniProt Q05397); experiment: small-molecule microarray binders of FAK, primary screen, biochemical, 635/667 nm fluorescence, BSA, DTT (AID 1130); conditions: PTK2 binding, 635 nm fluorescence, higher = more signal;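 further: composite of spot emission at 667 nm and signal to noise over triplicate slides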
# [4] = tested on: Fibrinogen (Alexa647-labelled); experiment: fibrinogen binders on compound microarrays, profiling panel, artefact control for SMM control-protein annotation, biochemical, small-molecule microarray, 635/667 nm fluorescence (AID 1131); conditions: fibrinogen-A647 binding fluorescence, higher = more signal;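 further: z-score merges 667 nm fluorescence with per-spot signal-to-noise over triplicate slides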
# [5] = molecular target: Follistatin (Homo sapiens) (UniProt P19883); experiment: follistatin binders on small-molecule microarrays, primary screen, biochemical, small-molecule microarray, 635/667 nm fluorescence (AID 1132); conditions: FST binding, 635 nm fluorescence, higher = more signal
# [6] = molecular target: Fibroblast growth factor 2 (Homo sapiens) (UniProt P09038); experiment: FGF2 binders on small-molecule microarrays, primary screen, biochemical, small-molecule microarray, 635/667 nm fluorescence (AID 1133); conditions: small-molecule microarray binding, FGF2, fluorescence 635/667; higher = more signal
# [7] = mitochondrial membrane potential change in A549 cells, profiling panel, cell-based, JC-1 fluorescence, basal, 24 h, 100 nL (AID 1138); conditions: higher = more signal;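 further: A549 lung adenocarcinoma cells under basal conditions with no added stimulus; test concentration not given here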
# [8] = tested on: Lefty1; experiment: Lefty1 binders on small-molecule microarrays, primary screen, biochemical, small-molecule microarray, 635/667 nm fluorescence (AID 1139); conditions: small-molecule microarray binding, fluorescence 635/667; higher = more signal
# [9] = tested on: wheat germ agglutinin (Triticum aestivum), Alexa647-labelled; experiment: wheat germ agglutinin binders on compound microarrays, profiling panel, artefact control for SMM control-protein annotation, biochemical, small-molecule microarray, 635/667 nm fluorescence (AID 1140); conditions: WGA-A647 binding, 635 nm fluorescence, higher = more signal;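 further: score merges 667 nm feature emission with signal to noise over triplicate slides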
# [10] = molecular target: Luciferin 4-monooxygenase (Photinus pyralis) (UniProt P08659); experiment: firefly luciferase enzyme inhibitors, primary screen, biochemical, luminescence, purified enzyme, 2006 set (AID 1141); conditions: SteadyGlo luminescence, 30 min, higher = more signal, called active from +8 up or from −8 down;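 further: cell-free assay with purified firefly luciferase at 100 ng per well in PBS; test concentration not given here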
# [11] = tested on: Wnt5a (protein binding on small-molecule microarray); experiment: Wnt5a binders on small-molecule microarray, primary screen, biophysical, 635/667 nm fluorescence (AID 1142); conditions: 635 nm fluorescence, higher = more signal;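 further: fluorescence read at 667 nm with signal to noise per printed feature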
# [12] = cell viability in Huh7 cells, primary screen, cytotoxicity control for HCV replication inhibitor project, CellTiter-Glo luminescence, basal, 48 h (AID 1143); conditions: Huh7 HCV replicon, higher = more signal, called active from +8 up or from −8 down;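 further: Huh7 hepatoma cells carrying a hepatitis C replication reporter with no stimulus; test concentration not given here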
# [13] = P. aeruginosa biofilm formation inhibitors, primary screen, PAO1 strain, BacTiter-Glo luminescence, LB-PBS (AID 1144); conditions: 12 h, higher = more signal
# [14] = CREB reporter modulators without forskolin, primary screen, cell-based, PC12, CRE-LacZ reporter, unstimulated (AID 1145); conditions: no forskolin, luminescence, 4.5 h, higher = more signal, called active from +8 up or from −8 down
# [15] = CREB reporter modulators under forskolin, primary screen, cell-based, PC12, CRE-LacZ reporter, forskolin-stimulated (AID 1146); conditions: luminescence, 4.5 h, higher = more signal, called active from +8 up or from −8 down;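 further: PC12 cells with 6xCRE LacZ reporter stimulated by forskolin 10 µM; beta-galactosidase reporter signal reflecting CREB driven transcription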
# [16] = molecular target: Streptavidin (Streptomyces avidinii) (UniProt P22629); experiment: streptavidin binders on small-molecule microarray, primary screen, artefact control for SMM compound annotation, biophysical, 635/667 nm fluorescence (AID 1147); conditions: streptavidin binding, higher = more signal;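 further: signal reflects streptavidin binding to arrayed compounds as a control protein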
# [17] = small-molecule binders of probe aInhba, primary screen, biochemical, small-molecule microarray, 635/667 nm fluorescence (AID 1148); conditions: higher = more signal;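 further: score merges 667nm spot fluorescence with signal-to-noise for antibody binding to printed compounds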
# [18] = molecular target: Torsin-1A (Homo sapiens) (UniProt O14656); experiment: torsin A binders from cell lysate, primary screen, small-molecule microarray, wild-type, 635/667 nm (AID 1149); conditions: COS7 hTOR1A-WT lysate, 635 nm fluorescence, higher = more signal
# [19] = molecular target: Torsin-1A (Homo sapiens) (UniProt O14656); experiment: small-molecule binders of mutant TOR1A in lysate, primary screen, cell lysate, small-molecule microarray, COS7 lysate, 635/667 nm fluorescence (AID 1150); conditions: COS7 hTOR1A mutant lysate, 635 nm fluorescence, higher = more signal;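 further: score pools 667 nm emission and signal to noise measuring lysate protein binding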
# [20] = tested on: Sonic hedgehog protein (Shh); experiment: small-molecule binders of Shh protein, primary screen, biochemical, small-molecule microarray, 635/667 nm fluorescence (AID 1151); conditions: small-molecule microarray binding, 635 nm fluorescence; higher = more signal;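 further: Shh protein binding to compounds spotted on small-molecule microarray slides; score combines spot fluorescence intensity with signal-to-noise across triplicate slides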
# Torsin-1A (Homo sapiens), sequence (O14656 whole entry, looked up): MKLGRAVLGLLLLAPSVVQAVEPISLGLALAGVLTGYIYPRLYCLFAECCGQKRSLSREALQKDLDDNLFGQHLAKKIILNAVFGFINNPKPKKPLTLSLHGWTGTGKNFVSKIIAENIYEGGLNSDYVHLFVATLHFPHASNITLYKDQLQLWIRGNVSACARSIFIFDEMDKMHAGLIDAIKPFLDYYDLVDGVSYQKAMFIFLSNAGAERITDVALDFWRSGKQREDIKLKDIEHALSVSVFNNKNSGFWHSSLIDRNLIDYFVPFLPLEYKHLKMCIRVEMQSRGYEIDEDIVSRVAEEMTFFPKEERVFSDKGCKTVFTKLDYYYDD
# Follistatin (Homo sapiens), sequence (P19883 whole entry, looked up): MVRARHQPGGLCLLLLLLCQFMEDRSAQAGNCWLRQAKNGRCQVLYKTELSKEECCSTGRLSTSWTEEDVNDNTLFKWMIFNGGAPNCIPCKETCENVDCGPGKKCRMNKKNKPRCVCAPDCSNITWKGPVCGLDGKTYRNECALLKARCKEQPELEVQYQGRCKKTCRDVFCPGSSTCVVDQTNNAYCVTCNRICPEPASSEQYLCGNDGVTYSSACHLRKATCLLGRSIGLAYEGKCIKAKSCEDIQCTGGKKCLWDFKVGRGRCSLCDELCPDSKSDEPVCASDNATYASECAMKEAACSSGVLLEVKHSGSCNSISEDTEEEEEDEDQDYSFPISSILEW
# Focal adhesion kinase 1 (Homo sapiens), sequence (Q05397 whole entry, looked up): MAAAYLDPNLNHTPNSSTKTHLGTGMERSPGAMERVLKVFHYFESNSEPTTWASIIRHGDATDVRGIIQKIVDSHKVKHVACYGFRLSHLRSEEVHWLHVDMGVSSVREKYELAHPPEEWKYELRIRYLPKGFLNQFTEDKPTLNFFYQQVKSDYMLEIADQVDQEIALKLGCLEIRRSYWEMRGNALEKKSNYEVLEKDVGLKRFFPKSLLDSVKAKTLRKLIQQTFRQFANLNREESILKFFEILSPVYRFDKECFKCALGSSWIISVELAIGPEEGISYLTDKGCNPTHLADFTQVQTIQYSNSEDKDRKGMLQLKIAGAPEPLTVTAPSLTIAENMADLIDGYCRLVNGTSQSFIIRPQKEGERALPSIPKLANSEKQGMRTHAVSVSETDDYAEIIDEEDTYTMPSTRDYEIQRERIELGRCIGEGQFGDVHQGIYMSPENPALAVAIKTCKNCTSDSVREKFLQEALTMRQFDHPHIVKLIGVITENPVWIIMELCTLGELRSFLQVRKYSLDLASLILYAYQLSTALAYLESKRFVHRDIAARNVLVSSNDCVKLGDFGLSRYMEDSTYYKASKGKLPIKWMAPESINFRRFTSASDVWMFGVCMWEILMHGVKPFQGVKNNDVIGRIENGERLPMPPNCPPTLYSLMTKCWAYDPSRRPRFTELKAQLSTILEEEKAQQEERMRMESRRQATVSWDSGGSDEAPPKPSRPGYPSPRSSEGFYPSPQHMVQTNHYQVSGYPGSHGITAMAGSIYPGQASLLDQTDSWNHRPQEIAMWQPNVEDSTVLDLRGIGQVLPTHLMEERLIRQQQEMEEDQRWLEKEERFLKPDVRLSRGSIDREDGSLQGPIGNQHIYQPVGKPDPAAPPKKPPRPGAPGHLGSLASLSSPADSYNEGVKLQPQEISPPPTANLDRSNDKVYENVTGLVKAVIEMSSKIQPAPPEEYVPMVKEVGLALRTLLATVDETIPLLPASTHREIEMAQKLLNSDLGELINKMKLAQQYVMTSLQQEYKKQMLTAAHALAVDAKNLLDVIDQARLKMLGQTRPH
# Luciferin 4-monooxygenase (Photinus pyralis), sequence (P08659 whole entry, looked up): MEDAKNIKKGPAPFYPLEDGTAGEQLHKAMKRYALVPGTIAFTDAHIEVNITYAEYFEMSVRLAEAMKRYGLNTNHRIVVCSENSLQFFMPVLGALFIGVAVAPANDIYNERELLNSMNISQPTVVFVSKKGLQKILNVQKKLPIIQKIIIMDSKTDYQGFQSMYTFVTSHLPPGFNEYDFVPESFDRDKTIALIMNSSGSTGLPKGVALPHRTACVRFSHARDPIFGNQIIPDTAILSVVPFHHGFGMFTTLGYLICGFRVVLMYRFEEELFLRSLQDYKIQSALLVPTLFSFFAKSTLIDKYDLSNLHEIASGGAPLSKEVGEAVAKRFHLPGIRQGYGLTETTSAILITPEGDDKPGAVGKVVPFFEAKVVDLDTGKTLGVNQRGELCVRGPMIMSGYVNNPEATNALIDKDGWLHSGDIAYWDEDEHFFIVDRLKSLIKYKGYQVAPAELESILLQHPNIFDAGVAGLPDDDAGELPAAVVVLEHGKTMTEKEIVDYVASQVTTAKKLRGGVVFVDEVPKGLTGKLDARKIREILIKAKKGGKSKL
# Fibroblast growth factor 2 (Homo sapiens), sequence (P09038 whole entry, looked up): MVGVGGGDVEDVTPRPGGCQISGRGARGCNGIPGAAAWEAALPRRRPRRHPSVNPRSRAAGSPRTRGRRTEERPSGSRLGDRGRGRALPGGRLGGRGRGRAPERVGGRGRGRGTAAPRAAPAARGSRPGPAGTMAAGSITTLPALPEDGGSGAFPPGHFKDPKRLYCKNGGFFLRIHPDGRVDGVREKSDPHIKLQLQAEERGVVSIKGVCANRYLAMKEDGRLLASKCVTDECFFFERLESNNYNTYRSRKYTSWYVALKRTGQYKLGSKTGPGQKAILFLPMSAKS
# Streptavidin (Streptomyces avidinii), sequence (P22629 whole entry, looked up): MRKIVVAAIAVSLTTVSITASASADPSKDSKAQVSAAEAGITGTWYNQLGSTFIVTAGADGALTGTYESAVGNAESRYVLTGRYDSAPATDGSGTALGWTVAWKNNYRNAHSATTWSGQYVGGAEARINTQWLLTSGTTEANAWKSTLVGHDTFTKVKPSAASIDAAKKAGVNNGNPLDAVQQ
Compound,composite z-score [1],composite z-score [2],composite z-score [3],composite z-score [4],composite z-score [5],composite z-score [6],z-score [7],composite z-score [8],composite z-score [9],z-score [10],composite z-score [11],z-score [12],z-score [13],z-score [14],z-score [15],composite z-score [16],composite z-score [17],composite z-score [18],composite z-score [19],composite z-score [20]
C=C(/C(=C/C[C@H](OC(=O)c1ccncc1)c1ccccc1OCCO)c1cnc2ccccc2c1)C(C)C,1.23,1.22,0.374,0.958,1.39,1.42,0.707,1.39,0.846,-0.177 (inactive),0.733,-0.0956 (inactive),-0.91 (inactive),2.52 (inactive),1.5 (inactive),1.81,0.0471,1.06,1.07,2.01
COCCOC(=O)N1C(=O)[C@@]2(c3cc(C#CCNC(N)=O)ccc31)[C@H](c1ccc(OCCO)cc1)N1[C@H](c3ccccc3)[C@H](c3ccccc3)OC(=O)[C@H]1[C@@H]2C(=O)NC[C@H](O)c1ccccc1,0.626,0.984,0.445,0.942,1.37,1,-1.19,1.16,0.768,0.0945 (inactive),0.423,-0.441 (inactive),-0.498 (inactive),-1.56 (inactive),-0.567 (inactive),0.904,0.111,0.367,0.792,1.27
O=C1N(CCS(=O)(=O)c2ccccc2)Cc2ccccc2[C@@H]2OC(c3ccc(OCCCO)cc3)=N[C@]12CCS(=O)(=O)c1ccccc1,0.519,1.27,1.2,0.645,1.41,1.7,-1.19,0.783,0.817,-2.08 (inactive),1.24,-1.5 (inactive),0.151 (inactive),3.2 (inactive),-0.897 (inactive),0.844,-0.108,0.827,1.51,1.4
CC(C)C(CO)N1C(=O)[C@@H]2[C@H]3C(=O)OCC=C[C@H]3OC23C=CCN(C(C)(C)C)C(=O)[C@@H]13 (stereo not given in full),-0.54,-1.09,-0.513,-0.0751,0.277,-0.405,-1.76,0.503,-0.0676,-0.159 (inactive),-0.682,-0.342 (inactive),0.947 (inactive),1.01 (inactive),0.412 (inactive),-0.633,-0.0762,-1.59,-0.934,0.54
CCOC(=O)C1=CCN(S(=O)(=O)c2ccc(C)cc2)C1c1ccccc1 (stereo not given),0.843,1.2,0.656,0.609,0.467,0.835,0.942,0.0842,0.652,1.75 (inactive),0.0881,-3.3 (inactive),0.498 (inactive),-0.284 (inactive),-1.12 (inactive),0.388,0.141,0.355,0.302,0.598
CCCCCN1CC=CC23O[C@@H]4C=CCOC(=O)[C@@H]4[C@H]2C(=O)N(CCO)[C@@H]3C1=O (stereo not given in full),1.58,-0.22,0.0763,-1.05,-0.693,-0.903,-0.222,-0.306,-0.324,0.056 (inactive),-0.395,-0.143 (inactive),1.13 (inactive),-0.0818 (inactive),-0.585 (inactive),-0.958,-0.205,1.17,1.78,-0.456
C=C(COC)/C(=C/C[C@@H](OC(=O)c1ccncc1)c1ccccc1OCCO)c1cc(C(=O)OC)ccc1OC,-1.25,-0.975,-0.478,-1.5,0.249,-0.203,2.02,-0.247,-1.12,-2.4 (inactive),-0.146,-1.88 (inactive),0.454 (inactive),14.7 (active),3.84 (inactive),-0.409,-0.0762,0.758,-0.103,0.249
CC1(C)C(=O)C(c2ccccc2)=C2CN3C(=O)N(CCc4ccccc4)C(=O)C3(Cc3ccc(F)cc3)C=C21 (stereo not given),1.47,0.324,-0.104,-0.402,0.0178,-0.979,-0.593,-0.784,0.432,0.907 (inactive),0.198,-1.86 (inactive),-0.425 (inactive),0.587 (inactive),-0.0536 (inactive),0.326,0.349,-0.448,0.0142,-1.41
COC(=O)[C@@]1(Cc2ccc(F)cc2)[C@H]2c3cc(C(=O)N(C)C)n(Cc4c(CO)[nH]cc(C)c4=O)c3C[C@H]2CN1C(=O)c1ccccc1,0.394,0.453,0.0551,-0.466,-0.198,-0.197,0.932,-0.0191,0.406,0.593 (inactive),0.39,-0.401 (inactive),-0.00694 (inactive),0.39 (inactive),1.15 (inactive),-0.0278,0.0212,0.475,-0.134,-0.462
